Activity calls are given as the source filed them. The calls were made as follows: active = hit-call score of the fitted dose curve at least 0.9, where 1 is the maximum; inactive = score below 0.9.
read-out: Forkhead box O3 (FOXO3), FOXO3 (gene 2309); assay: LTEA_HepaRG_FOXO3: Life Technologies and Expression Analysis (LTEA) Assay for Forkhead box O3 (FOXO3) using HepaRG (AID 2283459); details: mRNA level, 48 h; actives raise or lower the signal
Outline: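 qRT-PCR readout of FOXO3 transcript, normalized to three housekeeping genes (ACTB, GAPDH, POLR2A); gain or loss fitted against 0.5% DMSO vehicle. HepaRG cells, 48 h chemical exposure, 8-point half-log series, top 100 uM.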

Row | SMILES | outcome | AC50
1 | CCCCCCCCO | inactive | 
2 | CC(=O)c1ccc2c(c1)[C@H](NC(=O)c1ccc(F)cc1)[C@@H](O)C(C)(C)O2 | inactive | 
3 | CC1(C)C(=O)N(Br)C(=O)N1Br | inactive | 
4 | CCNc1ccccc1 | inactive | 
5 | COc1ccc(/C=C/S(=O)(=O)NC(=O)c2ccc(C)cc2Cl)cc1 | inactive | 
6 | CC(C)CCO | inactive | 
7 | O=C(O)CCN(C1(C(=O)NO)CCCC1)S(=O)(=O)c1ccc(Oc2ccc(F)cc2)cc1 | inactive | 
8 | C=CC(=C)CCC=C(C)C | inactive | 
9 | CC(O)CN(CCN(CC(C)O)CC(C)O)CC(C)O (stereo not drawn) |  | 12.4 µM (active)
10 | CCCN(C1CCN(C(=O)C2CCNCC2)CC1)[C@@H]1CCc2ccc(OC)cc2C1 |  | 27.6 µM (active)
11 | CCc1cc(SCc2sc(-c3ccc(C(F)(F)F)cc3)nc2CN2CCN(c3ccc(OC)cc3)CC2)ccc1OCC(=O)O |  | 93.5 µM (active)
12 | CCOc1cccc(-n2cc(C(=O)N3CCN(c4cc(C(=O)O)c5ccccc5c4)CC3)nc2-c2ccc(C)cc2)c1 |  | 77.2 µM (active)
13 | O=C(O)CC(O)C(=O)O (stereo not drawn) | inactive | 
14 | O=C(O)c1cc(N=Nc2ccc(S(=O)(=O)Nc3ccccn3)cc2)ccc1O | inactive | 
15 | C[C@](N)(Cc1ccc(O)c(O)c1)C(=O)O | inactive | 
16 | On1ccccc1=S | inactive | 
17 | Cn1c(=O)c2c(ncn2C)n(C)c1=O | inactive | 
18 | O=C(OC[C@H]1O[C@@H](OC(=O)c2cc(O)c(O)c(OC(=O)c3cc(O)c(O)c(O)c3)c2)[C@H](OC(=O)c2cc(O)c(O)c(OC(=O)c3cc(O)c(O)c(O)c3)c2)[C@@H](OC(=O)c2cc(O)c(O)c(OC(=O)c3cc(O)c(O)c(O)c3)c2)[C@@H]1OC(=O)c1cc(O)c(O)c(OC(=O)c2cc(O)c(O)c(O)c2)c1)c1cc(O)c(O)c(OC(=O)c2cc(O)c(O)c(O)c2)c1 | inactive | 

From PubChem BioAssay (EPA / NIEHS)
